Assay results published in PubChem BioAssay (EPA / NIEHS).
Several values for one entry are separate records, joined by “and”; a condition that tells them apart may be missing. Equal values may be shown once. Results filed as inconclusive are left out. More than one record can exist for a structure, and the calls need not agree. Activity calls are given as the source filed them. Rule for the calls, unless noted: active = hit-call score of the fitted dose curve at least 0.9, where 1 is the maximum; inactive = score below 0.9.

Experiments:
[1] = CCTE_Shafer_MEA_acute_spike_number: CCTE's Neural Acute Assay for Total Number of Spikes, Shafer Lab (AID 2284008);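 for AC50: curve fitted for decrease in spike count so AC50 reflects inhibitors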
How it was run: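 Cortical neurons from rat, matured to DIV 13 or 15 on microelectrode arrays, are recorded at 37 C before and during 40-min exposure to 0.03-40 uM compound. Wells need >/= 10 active electrodes.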

[2] = CCTE_Shafer_MEA_acute_firing_rate_mean: CCTE's Neural Acute Assay for Mean Firing Rate, Shafer Lab (AID 2284009);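 note: analyzed for loss of signal so actives lower firing rate relative to DMSO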
How it was run: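 Read-out: well-mean spike rate (spikes/recording length/electrodes), % change from 40 min pre-dose baseline to 40 min with compound. Rat cortical cultures, DIV 13 or 15, 37 C; 0.03-40 uM; DMSO as negative control.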

[3] = CCTE_Harrill_HTTr_Viability_MCF7: CCTE's 6-hour Cell Viability Assessment for the High-Throughput Transcriptomics (HTTr) Platform, in MCF-7 cells cultured in DMEM + 10% fetal bovine serum, Harrill Lab (AID 2284010)
How it was run: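 Viability measured through PI dye exclusion by high-content imaging at 6 h post-dosing.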

[4] = CCTE_Harrill_HTTr_Apoptosis_MCF7: CCTE's 6-hour Apoptosis Assessment for the High-Throughput Transcriptomics (HTTr) Platform, in MCF-7 cells cultured in DMEM + 10% fetal bovine serum, Harrill Lab (AID 2284011)
How it was run: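 Cells are dosed with test chemicals at eight concentrations and imaged 6 hours later for caspase-3/7 activity using a green fluorogenic detection reagent. Activity is fitted in both directions against DMSO controls.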

[5] = CCTE_Harrill_HTTr_CellCount_MCF7: CCTE's Cell Proliferation Assessment for the High-Throughput Transcriptomics (HTTr) Platform, Harrill Lab (AID 2284012; active = hit-call score of the fitted dose curve at least 0.9, where 1 is the maximum;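 note: count of Hoechst-stained nuclei per well by high-content imaging in MCF-7 cells; cells exposed to compound for six hours; intended direction is loss of nuclei count meaning fewer cells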)
How it was run: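 Nuclei counting (Hoechst, high content imaging) in MCF-7 after a 6 h treatment at eight concentrations. Activity fitted bidirectionally, DMSO as negative control.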

[6] = CCTE_Shafer_MEA_acute_burst_number: CCTE's Neural Acute Assay for Single-Electrode Bursts, Shafer Lab (AID 2284013)
How it was run: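 Rat cortical cultures, DIV 13/15; 40 min baseline, then 40 min with compound 0.03-40 uM, 37 C. Spikes: 300-5000 Hz band-pass, threshold 8x rms noise. Readout = % change in single-electrode bursts vs baseline, loss-of-signal fit.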

[7] = CCTE_Shafer_MEA_acute_burst_duration_mean: CCTE's Neural Acute Assay for Mean Burst Duration, Shafer Lab (AID 2284014);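 note: hits are decreases in mean burst duration relative to DMSO controls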
How it was run: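 Primary rat cortical neurons on 16-electrode MEA wells, treated on DIV 13 or 15 with compound (0.03-40 uM; ≥3 wells each). 40-min baseline and 40-min exposure recordings at 37 C; percent change in mean burst duration per well versus DMSO.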

[8] = target: THRB (gene 7068) (UniProt P10828); test: TOX21_TRB_COA_Antagonist_Followup_ratio: Tox21 Thyroid Hormone Receptor beta Antagonism through Coactivator Recruitment Follow-Up Assay, Ratio (AID 2283967; active = hit-call score of the fitted dose curve at least 0.9, where 1 is the maximum)
How it was run: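 Cell-free TR-FRET coactivator recruitment with GST-tagged TRβ LBD (5.0 nM) and fluorescein-labeled SRC-2 peptide (200 nM) detected by terbium anti-GST antibody (2 nM). The 520:495 nm emission ratio was normalized to DMSO (0%) and T3 (100%).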

[9] = target: Retinoic acid receptor RXR-alpha (Homo sapiens) (UniProt P19793); test: TOX21_TR_RXR_BLA_Antagonist_Followup_ratio: Tox21 Thyroid Hormone Receptor beta Retinoid X Receptor alpha (RXRa) Antagonism Beta-lactamase (BLA) Follow-Up Assay, Ratio (AID 2283972; active = hit-call score of the fitted dose curve at least 0.9, where 1 is the maximum)
How it was run: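 Antagonist mode used GAL4 UAS-driven beta-lactamase in HEK293T cells expressing RXRa, treated for 16 h with compound concentration series. Activity was taken from the blue/green (460:530 nm) ratio of cleaved to uncleaved substrate.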

[10] = TOX21_TR_RXR_BLA_Antagonist_Followup_viability: Viability Assessment in the Tox21 Thyroid Hormone Receptor beta Retinoid X Receptor alpha (RXRa) Antagonism Beta-lactamase (BLA) Follow-Up Assay (AID 2283979; active = hit-call score of the fitted dose curve at least 0.9, where 1 is the maximum)
How it was run: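 RXRa-UAS-bla HEK293T cells seeded 2,500/well in phenol red-free DMEM with 2% charcoal-stripped FBS, attached 5 h, then exposed to compounds at 11 concentrations in triplicate for 16 h at 37C/5% CO2. Viability read by CellTiter-Glo ATP luminescence; bidirectional fit versus DMSO.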

[11] = CCTE_Simmons_MITO_basal_resp_rate: CCTE's HepG2 Seahorse XF Respirometric Screening Assay at Basal Respiratory State, Simmons Lab (AID 2284001); conditions: actives raise or lower the signal
How it was run: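 HepG2 cells were given test chemicals at 7 concentrations, 125 nM to 100 uM final, and oxygen consumption rate was read every 6 min (3 min mix, 3 min measure) over 72 min. Basal-phase OCR was fitted bidirectionally against DMSO.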

[12] = CCTE_Simmons_MITO_max_resp_rate: CCTE's HepG2 Seahorse XF Respirometric Screening Assay at Maximal Respiratory State [uncoupled], Simmons Lab (AID 2284002); conditions: actives raise or lower the signal
How it was run: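 Maximal respiration in HepG2 cells is recorded as OCR by Seahorse XF following FCCP injection. Compounds span 125 nM–100 uM final; activity is called in either direction against DMSO.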

[13] = CCTE_Simmons_MITO_inhib_resp_rate: CCTE's HepG2 Seahorse XF Respirometric Screening Assay at Inhibited Respiratory State [full ETC block], Simmons Lab (AID 2284006); conditions: actives raise or lower the signal
How it was run: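 Inhibited respiration was taken as HepG2 oxygen consumption after rotenone/antimycin A, which followed test-compound and FCCP injections. Chemicals were tested at seven final concentrations from 125 nM to 100 uM. Activity was fitted bidirectionally relative to DMSO.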

[14] = CCTE_Simmons_MITO_viability: CellTiter-Glo Viability Assessment for CCTE's HepG2 Seahorse XF Respirometric Screening Assay [post-hoc], Simmons Lab (AID 2284007; active = hit-call score of the fitted dose curve at least 0.9, where 1 is the maximum;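 for AC50: cells exposed to chemical for 90 min before the ATP read; actives lower ATP signal relative to DMSO baseline meaning reduced viability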)
How it was run: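 HepG2 cells; test chemical 7 conc. (125 nM–100 uM final) × 90 min; then luminescent ATP detection. DMSO vehicle. Positive control dichlone, 8 conc. from 10 nM to 100 uM final. Loss-of-signal endpoint.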

[15] = target: Ratio of Nucleoli Translocation and Cytoplasm, AR (gene 367) (UniProt P10275); test: UPITT_HCI_U2OS_AR_TIF2_Nucleoli_Cytoplasm_Ratio_Agonist: University of Pittsburgh U2OS Androgen Receptor-Transcriptional Intermediary Factor 2 (AR-TIF2) Agonism High Content Imaging Assay for Ratio of Nucleoli Translocation and Cytoplasm (AID 2284000; active = hit-call score of the fitted dose curve at least 0.9, where 1 is the maximum;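 note: hits raise the red nucleolar to cytoplasm ratio above vehicle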)
How it was run: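 U2OS cells expressing RFP-tagged human AR and GFP-tagged TIF2 were imaged by high-content fluorescence microscopy. The endpoint is the ratio of nucleolar to cytoplasmic red fluorescence, fitted for gain of signal relative to DMSO. Concentration-response spanned 0.195 to 50 uM final (0.5% DMSO).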

[16] = tested on: DIO1 (gene 1733); test: CCTE_GLTED_hDIO1: CCTE's human Deiodinase 1 (DIO1) Inhibition Assay, Great Lakes Toxicology and Ecology Division (GLTED) Lab (AID 2283987; active = hit-call score of the fitted dose curve at least 0.9, where 1 is the maximum;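 note: isolated human DIO1 enzyme in a cell-free setup rather than cells; enzyme activity read as free iodide liberated from substrate via Sandell-Kolthoff colorimetry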)
How it was run: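 Cell-free hDIO1 assay, triplicate plates. Absorbance of the Sandell-Kolthoff reaction reports enzyme-liberated iodide; iodinated chemicals or nitrite, iron and thiocyanate may interfere.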

[17] = target: Nucleoli Translocation, AR (gene 367) (UniProt P10275); test: UPITT_HCI_U2OS_AR_TIF2_Nucleoli_Agonist: University of Pittsburgh U2OS Androgen Receptor-Transcriptional Intermediary Factor 2 (AR-TIF2) Agonism High Content Imaging Assay for Nucleoli Translocation (AID 2283998; active = hit-call score of the fitted dose curve at least 0.9, where 1 is the maximum)
How it was run: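 Red-tagged human androgen receptor co-expressed with GFP-tagged TIF2 serves as the binding reporter. Primary testing used 20 uM final (0.2% DMSO); follow-up dose response covered 0.195 to 50 uM final (0.5% DMSO).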

[18] = target: Ratio of Nucleoli Translocation and Cytoplasm, AR (gene 367) (UniProt P10275); test: UPITT_HCI_U2OS_AR_TIF2_Nucleoli_Cytoplasm_Ratio_Antagonist: University of Pittsburgh U2OS Androgen Receptor-Transcriptional Intermediary Factor 2 (AR-TIF2) Antagonism High Content Imaging Assay for Ratio of Nucleoli Translocation and Cytoplasm (AID 2283999; active = hit-call score of the fitted dose curve at least 0.9, where 1 is the maximum;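 note: antagonists lower the DHT-driven ratio of nucleolar to cytoplasmic red signal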)
How it was run: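 High-content imaging quantifies the red nucleolar:cytoplasmic fluorescence ratio in U2OS cells with AR-RFP and TIF2-GFP. Final concentrations are 20 uM (screen) or 0.195–50 uM (dose response), analysed against DHT as baseline.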

[19] = target: Retinoic acid receptor RXR-alpha (Homo sapiens) (UniProt P19793); test: TOX21_TR_RXR_BLA_Agonist_Followup_ratio: Tox21 Thyroid Hormone Receptor beta Retinoid X Receptor alpha (RXRa) Agonism Beta-lactamase (BLA) Follow-Up Assay, Ratio (AID 2283968; active = hit-call score of the fitted dose curve at least 0.9, where 1 is the maximum)
How it was run: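 This follow-up tests whether responses seen in the TR GH3 luciferase agonist screen are specific, using a GAL4-driven beta-lactamase reporter for RXRa in HEK293T cells. Compound exposure lasts 16 h; signal is the cleaved/uncleaved substrate ratio.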

[20] = TOX21_TR_RXR_BLA_Agonist_Followup_viability: Viability Assessment in the Tox21 Thyroid Hormone Receptor beta Retinoid X Receptor alpha (RXRa) Agonism Beta-lactamase (BLA) Follow-Up Assay (AID 2283970; active = hit-call score of the fitted dose curve at least 0.9, where 1 is the maximum)
How it was run: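 In qHTS format, RXRa-bla HEK293T cells (2,500/well) received compound for 16h. ATP content was then measured with CellTiter-Glo, and responses were fitted bidirectionally relative to DMSO controls.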

Measured: AC50

Sequence of Nucleoli Translocation, AR (gene 367) (P10275 whole entry, looked up): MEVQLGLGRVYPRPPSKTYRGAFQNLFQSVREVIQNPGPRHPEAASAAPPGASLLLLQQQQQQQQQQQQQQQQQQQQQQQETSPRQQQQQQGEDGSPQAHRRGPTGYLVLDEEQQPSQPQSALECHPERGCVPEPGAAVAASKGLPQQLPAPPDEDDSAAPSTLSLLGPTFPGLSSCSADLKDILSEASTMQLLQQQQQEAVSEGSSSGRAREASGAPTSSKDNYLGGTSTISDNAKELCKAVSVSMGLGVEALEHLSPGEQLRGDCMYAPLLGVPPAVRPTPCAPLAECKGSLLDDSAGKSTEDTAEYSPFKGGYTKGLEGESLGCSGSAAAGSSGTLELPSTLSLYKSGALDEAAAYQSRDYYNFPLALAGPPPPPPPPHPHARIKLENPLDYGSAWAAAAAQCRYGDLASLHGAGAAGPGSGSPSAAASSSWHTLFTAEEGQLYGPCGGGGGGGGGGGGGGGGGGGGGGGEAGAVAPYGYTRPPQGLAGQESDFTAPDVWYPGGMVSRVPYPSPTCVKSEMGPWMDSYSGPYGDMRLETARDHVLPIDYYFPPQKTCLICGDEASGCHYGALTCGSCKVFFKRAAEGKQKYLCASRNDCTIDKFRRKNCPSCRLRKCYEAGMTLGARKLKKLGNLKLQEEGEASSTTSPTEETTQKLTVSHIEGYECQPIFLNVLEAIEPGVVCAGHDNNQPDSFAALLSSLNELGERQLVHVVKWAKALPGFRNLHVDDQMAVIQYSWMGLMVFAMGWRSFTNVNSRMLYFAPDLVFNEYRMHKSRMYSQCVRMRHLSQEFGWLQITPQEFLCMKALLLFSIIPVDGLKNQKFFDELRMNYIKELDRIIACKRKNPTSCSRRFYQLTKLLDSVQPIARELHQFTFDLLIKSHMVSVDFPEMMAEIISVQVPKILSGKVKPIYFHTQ
Sequence of Ratio of Nucleoli Translocation and Cytoplasm, AR (gene 367) (P10275 whole entry, looked up): as above
Sequence of Retinoic acid receptor RXR-alpha (Homo sapiens) (P19793 whole entry, looked up, the tested form may be a part): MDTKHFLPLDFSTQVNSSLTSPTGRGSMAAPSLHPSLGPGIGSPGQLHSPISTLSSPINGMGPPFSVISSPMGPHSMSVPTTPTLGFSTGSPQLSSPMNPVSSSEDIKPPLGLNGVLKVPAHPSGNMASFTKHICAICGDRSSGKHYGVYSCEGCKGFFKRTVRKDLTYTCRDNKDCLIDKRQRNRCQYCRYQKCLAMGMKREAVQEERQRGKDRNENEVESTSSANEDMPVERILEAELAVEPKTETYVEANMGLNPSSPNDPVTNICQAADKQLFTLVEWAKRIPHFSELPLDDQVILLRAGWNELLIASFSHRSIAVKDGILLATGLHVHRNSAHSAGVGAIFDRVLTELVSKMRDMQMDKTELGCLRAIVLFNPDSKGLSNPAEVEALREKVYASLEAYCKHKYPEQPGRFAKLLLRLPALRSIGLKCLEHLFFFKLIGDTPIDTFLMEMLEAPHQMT
Sequence of THRB (gene 7068) (P10828 whole entry, looked up, the tested form may be a part): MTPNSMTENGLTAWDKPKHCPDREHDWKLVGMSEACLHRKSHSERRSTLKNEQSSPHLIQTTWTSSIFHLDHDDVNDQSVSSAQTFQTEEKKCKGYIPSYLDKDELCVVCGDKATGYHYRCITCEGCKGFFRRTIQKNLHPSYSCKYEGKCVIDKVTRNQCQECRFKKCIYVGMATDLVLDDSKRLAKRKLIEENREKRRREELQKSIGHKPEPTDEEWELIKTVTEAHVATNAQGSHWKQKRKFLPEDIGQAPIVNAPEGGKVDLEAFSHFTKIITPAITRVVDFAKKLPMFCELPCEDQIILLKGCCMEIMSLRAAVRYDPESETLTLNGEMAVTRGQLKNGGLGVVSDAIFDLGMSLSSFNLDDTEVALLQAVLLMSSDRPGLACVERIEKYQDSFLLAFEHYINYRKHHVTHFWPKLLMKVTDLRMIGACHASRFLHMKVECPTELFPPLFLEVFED

O=C(c1ccc(OCCN2CCCCC2)cc1)c1c(-c2ccc(O)cc2)sc2cc(O)ccc12
inactive: [3] | [4] | [5] | [7]
active: [1] 14300 nM | [2] 14100 nM | [6] 11200 nM

C#C[C@]1(O)CC[C@H]2[C@@H]3CCc4cc(O)ccc4[C@H]3CC[C@@]21C
active: [9] 38.3 µM | [11] 33.4 µM
inactive: [8] | [10] | [12] | [13] | [14] | [3] | [4] | [5]

CC(=O)N(C)C
inactive: [15] | [3] | [4] | [5]

CC(C)(C)c1ccc(S)cc1
active: [16] 16.3 µM

CC1=CCC(C(C)(C)O)CC1 (stereo unspecified)
inactive: [15] | [3] | [4] | [5]

CC(CCO)CC(C)(C)C (stereo unspecified)
inactive: [17] | [18] | [15]

CC/C(=C(\c1ccccc1)c1ccc(OCCN(C)C)cc1)c1ccccc1
active: [16] 56.9 µM and 72.6 µM | [14] 73.5 µM | [1] 2.73 µM and 4.6 µM | [2] 2.73 µM and 4.63 µM | [3] 67.3 µM | [5] 72.5 µM | [6] 2.79 µM and 4.2 µM
inactive: [11] | [12] | [13] | [3] | [4] | [5] | [7]

CCn1cc(C(=O)O)c(=O)c2ccc(C)nc21
inactive: [3] | [4] | [5] | [7]
active: [1] 3 nM | [2] 3 nM | [6] 3 nM

CCCCOCCOCCO
inactive: [1] | [2] | [3] | [4] | [5] | [6] | [7]

CC(C)(CO)CO
inactive: [17] | [15] | [1] | [2] | [6] | [7]

CCCCCCOc1ccc(O)cc1
active: [17] 27.7 µM | [18] 90 µM | [15] 23.9 µM

CCC(C)(C)C1CCC(=O)CC1
inactive: [17] | [18] | [15]

c1ccc2c(c1)-c1ccc3ccc4cccc5cc-2c1c3c45
inactive: [17] | [18] | [15] | [3] | [4]

O=C(O)C1=NN(c2ccc(S(=O)(=O)O)cc2)C(=O)C1
inactive: [3] | [4] | [5]
active: [16] 57.6 µM

C[C@]12CC[C@@H]3c4ccc(O)cc4CC[C@H]3[C@@H]1CC[C@@H]2O
active: [11] 27.1 µM | [14] 27 µM
inactive: [12] | [13] | [3] | [4]

CCO[Si](CC)(OCC)OCC
inactive: [17] | [18] | [15]

OC[C@H]1O[C@@H](O[C@H]2[C@H](O)[C@@H](O)[C@H](O)O[C@@H]2CO)[C@H](O)[C@@H](O)[C@H]1O
inactive: [18] | [3] | [4] | [5]

COc1cc(OC)c2ccc(=O)oc2c1
inactive: [18]

CCCCCCC(C)O (stereo unspecified)
inactive: [19] | [20]

c1ccc(OCCOc2ccccc2)cc1
inactive: [1] | [2] | [3] | [4] | [5] | [6] | [7]

CC1COC(=O)O1 (stereo unspecified)
inactive: [17] | [15]

N[C@@H](CCC(=O)O)C(=O)O
inactive: [1] | [2] | [6] | [7]

CC(C)CCCC(C)(C)O
inactive: [1] | [2] | [6] | [7]

CCCCCCCCCCOC(=O)c1ccccc1C(=O)OCCCCCCCC
inactive: [17] | [15]

CCCCN(CCO)CCO
inactive: [1] | [2] | [6] | [7]

CCOc1ccc(NC(C)=O)cc1
inactive: [17] | [18] | [15] | [3] | [4] | [5]

COC(=O)c1cccc(C(=O)OC)c1
inactive: [17] | [18]

CCCCCCCCOC(=O)c1ccc(O)cc1
active: [16] 86.4 µM

CCCO[Si](OCCC)(OCCC)OCCC
inactive: [1] | [2] | [6] | [7]

CC(C)(C)c1cccc(O)c1
active: [17] 30.6 µM | [15] 50 µM
inactive: [18]

FC(F)(F)c1ccc(Cl)c(Cl)c1
inactive: [18] | [15] | [3] | [4] | [5]

CC(=O)c1ccc(C)cc1
active: [1] 3 nM | [2] 3 nM | [6] 3 nM
inactive: [7]

CC(C)Cc1ccc(C(C)C(=O)O)cc1 (stereo unspecified)
inactive: [3] | [4]

CC(=O)CCc1ccc(O)cc1
inactive: [3] | [4]

Brc1cc(Br)cc(Br)c1
inactive: [3] | [4] | [5]

CCCCOCCOCCOCCO
inactive: [3] | [4]

NS(=O)(=O)c1cc(C(=O)O)c(NCc2ccco2)cc1Cl
inactive: [3] | [4]

CC(C)(O)CCc1ccccc1
inactive: [3] | [4] | [5]
